Data reported in PubChem BioAssay AID493073 (Broad Institute, 2011).
In all, about 1,200 compounds went through this assay and about 810 (68%) were called active. How the calls were made is not given here. So high a share suggests a set chosen from earlier hits. Only a sample is shown. Results with a measured potency or affinity are listed apart.

test: TRPM1 promoter luciferase signal decrease, dose response, MITF inhibitor project, cell-based, SK-MEL-5, cherry-picked, set 3 (AID 493073); settings: SK-MEL-5 TRPM1 promoter luciferase, 24 h; series mostly up to 35 µM

outcome, inactive:
COCCNC(=O)c1cc2sc3ccccc3c2s1, FC(F)(F)Oc1ccc(-c2cn3cccnc3n2)cc1, O=C(CNC(=O)c1ccc(Br)cc1)c1ccccc1, Clc1ccccc1CSc1nnc(-c2ccncc2)o1, O=C(Nc1nc2ccccc2s1)Nc1ccc(F)cc1F, Cc1ccc(C(=O)Nc2nc3ccc(Cl)cc3s2)o1, Cc1ccc2nc(NC(=O)c3ccc(Br)o3)sc2c1, COC(=O)c1ccc(COc2ccc(C)cc2[N+](=O)[O-])o1, COc1ccc2oc3ccc(OC)cc3c(=O)c2c1, Cc1cc(NC(=O)c2ccc(Cl)cc2Cl)no1, O=C(Nc1cccnc1Cl)c1cc(-c2ccco2)on1, CC1CCN(c2ccc(NC(=O)c3cccnc3)cc2)CC1, NNC(=O)Cn1c(SCc2ccccc2)nc2ccccc21, COC(=O)c1ccc(COc2ccc3c(c2)CCC3)o1, O=C(Nc1nc2ccsc2c(=O)s1)C1CCC1, O=C(O)C1CCN(C(=O)OCc2ccccc2)CC1, CCOc1ccccc1-c1nc(-c2ccc(C)nc2OC)no1, Cc1ccc(-c2nc(-c3ccncc3)no2)cc1C, Fc1ccccc1-c1nc(-c2ccncc2)no1, Clc1ccc(-c2nc(-c3ccncc3)no2)c(Cl)c1, O=C(Nc1ccc(Cl)cc1)C1C2CCCCC21 (stereo not drawn), Cc1ccc(SCCC(=O)N2CCC(C)CC2)cc1, N/C(=N\OC(=O)c1ccncc1)c1cccc([N+](=O)[O-])c1, N/C(=N\OC(=O)c1ccccc1Cl)c1cccc([N+](=O)[O-])c1, CCn1c(=O)c(C(=O)NCc2ccccc2Cl)c(O)c2ccccc21, Cc1ccc(SCc2cn3cc(Cl)ccc3n2)cc1, N/C(=N\OC(=O)c1cccc(F)c1)c1cccc([N+](=O)[O-])c1, Cc1ccccc1OCc1nc2c3cnn(C)c3ncn2n1, CC(C)(C)c1ccc(OCCn2ccccc2=O)cc1, Cc1ccc(OCCNCc2ccccc2)c(C)c1, COc1ccc(NC(=O)c2cc(-c3ccccc3Cl)on2)cc1, O=C1c2ccccc2C(=O)N1CCOc1ccccc1, CC(C)c1nnc(NC(=O)CCC2CCCCC2)s1, CC(C)(C)C1CCC(OC(=O)CN2CCCCC2)CC1 (stereo not drawn), COc1ccc(C2C(C#N)=C(N)Oc3c2oc(CO)cc3=O)cc1 (stereo not drawn), CC(=O)c1ccc(N/C=C/C(=O)c2ccc(Br)cc2)cc1, O=C(Nc1ccc2ncccc2c1)c1ccccc1Br, Oc1ccccc1/C=N/Nc1cccc2cccnc12, Cc1ccc2nc(Cc3ccc(N)cc3)oc2c1, CCOc1ccccc1NC(=O)C1C2CCC(O2)C1C(=O)O (stereo not drawn), COc1ccc(-c2cc(-c3ccc(OC)c(OC)c3)n[nH]2)c(O)c1, COc1ccc(C(=O)NCC(=O)c2ccccc2)cc1, COc1ccc(C(=O)NCCSc2ccccc2C)cc1, COc1cccc(CNc2nc3ccccc3n2C)c1O, Cc1cc(C(F)(F)F)c2c(N)c(C(=O)Nc3cc(C)on3)sc2n1, Cc1cc(C)c2c(N)c(C(=O)N/N=C/c3ccccc3)sc2n1, CCc1cc(C=NC2CCCCC2)c(O)s1, Cc1ccccc1NCc1nc2ccccc2n1C, O=C(NCc1ccco1)c1ccc(COCC(F)(F)F)cc1, CN(C)c1ccc(/C=C/c2cccc[n+]2[O-])cc1, Cc1ccc(O)c(NC(=O)c2ccc3c(c2)C(=O)N(CC(C)C)C3=O)c1, Clc1nccnc1N/N=C/c1ccc(Br)cc1, N/C(=N\OC(=O)Cc1cccs1)c1ccccc1, COc1cccc(/C=N/NC(=O)c2cccs2)c1, O=C(NC1CCCCCC1)c1cc2ccccc2oc1=O, O=C(NC1CCCCC1)c1cc2cc(Br)ccc2o1, COc1cccc(-c2ccc3c(N)c(C(=O)NC4CC4)sc3n2)c1, N#C/C(C(=O)c1ccccc1)=C1/CCCCCN1, CCOc1ccc(N=C(C)C2=C(O)c3ccccc3C2=O)cc1, Cn1c(COc2ccccc2Br)nc2ccccc21, NC(=O)c1c(NC(=O)c2cccnc2)sc2c1CCCCC2, Cc1ccc(COc2ccc(C)nc2[N+](=O)[O-])cc1, CCOc1cc(/C=N/N=C(N)N)ccc1OCc1ccc(Cl)cc1, O=C(Nc1ccc(Cl)cc1)N1CC=CCC1, CC(C)(CO)NC(=O)c1ccc2nc(Cc3cccc(Cl)c3)oc2c1, Cc1ccc(C(=O)c2coc3ccc(O)c(Cl)c23)cc1, OCc1ccc(N=Nc2ccccc2)cc1, Cc1ccc(OCCCCN2CCCCC2)c(Br)c1, O=C(Cc1cccs1)NCc1ccc(Cl)cc1Cl, O=C(CCC(=O)c1ccc[nH]1)c1ccc(Cl)cc1, COc1nc(NC2CCCCC2)nc(NC(C)(C)C)n1, C#Cc1cccc(NC(=O)CSc2nnc(-c3ccc(C(F)(F)F)cn3)o2)c1, COc1ccc(NCc2nc3ccccc3n2C)cc1, Cn1c(COc2ccccc2)nc2ccccc21, COc1cc(CN2CCC(C(=O)NCCC(C)C)CC2)ccc1OCc1ccccc1, COc1cccc(/C=C/C(=O)c2ccc3c(c2)OCCO3)c1OC, COc1ccc(C(=O)Nc2ccc3c(c2)OCCO3)cc1Br, COc1ccc(N(CC(=O)NCC2CCCO2)S(=O)(=O)c2ccccc2)cc1OC (stereo not drawn), CC(=O)Nc1cccc(-c2nnc(-c3ccccc3)o2)c1, O=C(CN1CCCCC1)Nc1scc2c1c(=O)oc1ccccc12, CCN(CC)CCNC(=O)C1CCN(S(=O)(=O)c2c(C)noc2/C=C/c2ccccc2F)CC1, Cc1cc(/C(N)=N/OC(=O)Nc2ccc(Cl)cc2)no1, Cc1cccc(NC(=O)c2cnn(-c3ccccc3)c2C)c1C, Cc1ccsc1C(=O)OCC(=O)Nc1sccc1C(N)=O, CCCCC(=O)N/C(N)=N/c1nc2ccccc2o1, Cc1ccc(-c2nc(C#N)c(NCc3ccco3)o2)cc1, Cc1cccc(-c2nc(C#N)c(NCc3ccco3)o2)c1, O=C(NCC1CCCO1)c1cc(-c2ccc(Cl)cc2Cl)on1 (stereo not drawn), O=C(Nc1ccc2nn(-c3ccccc3)nc2c1)c1ccco1, CNc1oc(/C=C/c2cccc(OC)c2)nc1C#N, CC(C)C(=O)Nc1cccc(NC(=O)c2cc3ccccc3o2)c1, Cc1cc(Cl)ccc1NC(=O)c1ccc2c(c1)OCO2, O=C1CN(c2ccccc2)C(=S)N1C(=O)c1ccc(Br)cc1, N=c1n(CC(=O)c2ccc([N+](=O)[O-])cc2)c2ccccc2n1Cc1ccc(Cl)cc1, Cc1c(C=O)c2cc(OCc3ccccc3)ccc2n1C, CC1CCCC(C)N1CCCNC(=O)c1cc2c(s1)-c1ccccc1OC2 (stereo not drawn), COc1ccccc1/C=C/C=N/NC(=O)c1cccs1, Cc1ccc(SCCSc2ncccn2)cc1, CC(C)(C)c1cc(NCCCn2ccnc2)n2ncc(-c3ccccc3)c2n1, Nc1c(-c2ccccc2)cnc2c(-c3ccccc3)cnn12, c1cc(CSc2nnc(-c3ccc4c(c3)OCO4)o2)ccn1, O=C(Nc1nc2ccccc2s1)c1ccccc1[N+](=O)[O-], Cc1ccc(NC(=O)Nc2ccccc2)nc1, COc1cc(SC)ccc1C(=O)NCCOc1ccccc1Cl, Cc1cnn(C(=S)NCCc2ccccc2)c1, CN(C)CCCN(C(=O)CCc1ccccc1)c1nc2ccc(Br)cc2s1, COc1ccc(C)c2sc(N(CCN(C)C)C(=O)/C=C/c3cccs3)nc12, O=C(CSC(=S)N1CCCCC1)c1c(F)cccc1F, COC(=O)c1c(C)[nH]c(/C=N/Nc2ccccc2)c1C, COc1ccc(CNC(=O)CN2C(=O)C3C4C=CC(C4)C3C2=O)cc1 (stereo not drawn), COc1cc(CN2CCC(C(N)=O)CC2)ccc1OCc1ccccc1, O=C(Nc1cc2c(cc1Cl)OCCO2)c1ccco1, CCOC(=O)c1sc(-c2ccccc2)cc1N, Cc1nn2c(N)c(-c3ccccc3)cnc2c1-c1ccccc1, CC(=O)Nc1cccc2c1Cc1ccccc1-2, CN(C)CCNC(=O)COc1ccc(C23CC4CC(CC(C4)C2)C3)cc1, Cc1ccc(-n2ncc3c(SCC(N)=O)ncnc32)cc1C, Cn1c(/C=C/c2ccc(Cl)cc2)nc2ccccc2c1=O, Cc1ccc(OCC(=O)Nc2ccccc2F)cc1, Fc1cccc(Cl)c1CSc1nnc(-c2ccncc2)o1, CSc1nc(N)n2nc(-c3ccc(Cl)cc3)cc2n1, O=[N+]([O-])c1ccccc1OCCOc1ccccc1[N+](=O)[O-], COc1ccc(NC(=O)Nc2ccc(F)c(F)c2)c(OC)c1, O=C(c1cc2ccccc2oc1=O)N(Cc1ccccc1)C1CCS(=O)(=O)C1 (stereo not drawn), O=C(CCCc1ccccc1)N1CCN(C2CCCCC2)CC1, N=C1C(c2nc3ccccc3[nH]2)=C(O)CN1C1CCCCC1, c1ccc(OCc2nc3ccccc3[nH]2)cc1, Cc1c(C(=O)N(CCO)Cc2ccccc2)oc2c(F)cccc12
